# Results filed as inconclusive are left out. Where a call stands in place of a potency, no number is given. Activity calls are given as the source filed them. Calls come from the whole dose curve; as a rule, active = well fitted cell-killing curve with a large enough effect; inconclusive = small, poorly fitted or top-dose-only effect, or effect the other way; inactive = flat fitted curve, though single readings scatter.
# What was measured:
# [1] = system: Tov-21-G; assay: Primary qHTS to identify gynecologic anti-cancer compounds using libraries of approved drugs and bioactive compounds (AID 1345084); conditions: Gynecologic cancer cell panel viability, ATPlite luminescence, 48 h; series mostly up to 57.5 µM; note: nearly all actives have a fitted effect of over 55% in size
# In short: (§1)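 Measured: luminescence after ATPlite addition (15 min, RT). Exposure: 48 h, 37 C, 5% CO2.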
# [2] = system: Tov112D; assay: as above; conditions: Gynecologic cancer cell panel viability, ATPlite luminescence, 48 h; series mostly up to 57.5 µM
# In short: as §1
# Potency is the fitted concentration of half-maximal effect.
Structure (SMILES),Potency [1],Potency [2]
NC(=O)c1nc(Nc2ccccc2)sc1NC(=O)C1CCCCC1,inactive,inactive
C=C1CC[C@@H]2[C@](C)(CO)[C@H](O)CC[C@@]2(C)[C@@H]1CC(O)C1=CCOC1=O (some centres not stated),inactive,inactive
C=C(C)[C@@H]1CC[C@]2(C(=O)O)CC[C@]3(C(=O)O)[C@H](CCC4[C@@]5(C)CCC(=O)C(C)(C)C5CC[C@]43C)C12 (some centres not stated),inactive,inactive
CC(C)C[C@@H]1NC(=O)[C@@H]2C[C@@]34C[C@@H]5[C@@]6(C)CCCC(C)(C)C6CC[C@@]5(C)N(c5ccccc53)[C@H]4N2C1=O (some centres not stated),inactive,inactive
Cc1cc(CS(=O)(=O)c2ccccc2)cc(OCc2ccc(CN3CCCC3CO)cc2)c1 (configuration not stated),inactive,inactive
CN(c1ccc(NC(=O)Nc2ccccc2)cc1)S(=O)(=O)c1cnn(-c2ccc(F)cc2)c1,inactive,inactive
FC(F)(F)c1ccc(/C=C/c2nc(COc3ccc(CCCCn4ccnn4)cc3)co2)cc1,inactive,inactive
CC(=O)OC(C)(C)/C=C/C(=O)C(C)(O)C1C(O)CC2(C)C3CC=C(C(C)(C)C(=O)O)C(CC(=O)O)C3(C)C(=O)CC12C (configuration not stated),inactive,inactive
COc1ccc2nc3n[nH]c(C)c3c(NCCOCCO)c2c1,inactive,inactive
C=C1CC2[C@@]3(C)C=CC(=O)C(C)(C)C3=C(O)C(=O)[C@@]2(C)C2(C(=O)OC)C(=O)C(C)OC(=O)[C@@]12C (some centres not stated),inactive,inactive
Cc1ccc(NC(=O)c2ccc(CN3CCNCC3)cc2)cc1Nc1nccc(-c2cccnc2)n1,28.2 µM (active),28.2 µM (active)
